# Screens as filed in PubChem.
# Compounds with a hit are over-represented: about 19% of the library has one in this group of screens.
# HT1080 IDH1KD tx: toxicity to HT-1080 IDH1 knockdown cells (counter line) | HT-1080 IDH1 knockdown viability, ATP luminescence, 48 h | Potency, µM (doses to about 46.1 µM), inactives show top-dose activity, negative = toxicity, most hits filed as cytotoxic | actives 2% (n = 360,000);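 further: potency means the concentration at half of the fitted maximal effect; 0% = DMSO wells and -100% = cell-free medium wells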
#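 Knockdown cells (IDH1KD HT-1080) received compounds 2 h after plating at 750 cells/well and were kept 48 h at 37 °C in 5% FBS RPMI. A CellTiter-Glo luminescence read gave % activity for curve fitting.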
# HT1080-NT tox: kills 2HG-producing HT-1080-NT fibrosarcoma cells | HT-1080-NT fibrosarcoma viability, CellTiter-Glo ATP luminescence, 48 h | Potency, µM (highest dose often 46.1 µM), inactives show top-dose activity, negative = less viability, hits mostly cytotoxic | actives 1.6% (n = 360,000);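 further: NT is the 2HG producing partner of a matched IDH1 knockdown line; potency means the concentration at half of the fitted maximal effect; 0% = DMSO-treated cells and -100% = media-only wells without cells; nearly all actives have a fitted effect of over 55% in size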
#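 Read-out is CellTiter-Glo luminescence after 10 minutes at room temperature, following 48 hours' compound treatment of HT-1080-NT cells (750 cells/well, RPMI, 5% FBS, 37 degrees C).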
# DT40 TDP1 no CPT: qHTS for Inhibitors of human tyrosyl-DNA phosphodiesterase 1 (TDP1): qHTS in cells in absence of CPT; DT40 Tdp1-/- hTDP1 cells, no CPT, ATP luminescence, 48 h; Potency, µM (doses to about 46.2 µM), inactives show at the top dose activity change, negative = growth inhibition, usual class: inhibitors; actives 15% (n = 420,000); further: potency means the concentration at half of the fitted maximal effect; nearly all actives have a fitted effect of over 55% in size
#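 Compound effects on proliferation are scored in DT40 Tdp1-/-;hTDP1 cells in the absence of CPT. ATP levels (CellTiter-Glo luminescence) are recorded after a ≥48 hr, 37 °C incubation.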
# TDP1 cell CPT: DT40-hTDP1 cell growth loss with CPT | chicken DT40 Tdp1-/-;hTDP1 cells + 20 nM CPT, ATP luminescence, 48 h | Potency, µM (doses to about 46.2 µM), for the others: at the top dose activity change, negative = growth inhibition, most hits filed as inhibitors | actives 12% (n = 420,000); further: potency means the concentration at half of the fitted maximal effect; nearly all actives have a fitted effect of over 55% in size
#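 Chicken DT40 Tdp1-/- cells stably complemented with human TDP1 were seeded at 400 cells/well in medium containing 20 nM camptothecin, exposed to pin-transferred compounds, and grown at 37 °C for at least 48 hr. Viability was read as ATP luminescence.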
# IL-1B inflam inh: inflammasome signaling inhibition, IL-1 beta readout; THP-1 LPS/ATP IL-1B secretion, AlphaLISA, 16 h; stronger effect = lower value; activity change, % at 57.5 µM; actives 4.7% (n = 360,000); in the data active means activity change below about -50%; inconclusive means mostly about -30% to -49%
#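 Secreted IL-1B measured by AlphaLISA bead assay after 16 h compound exposure of THP-1 cells; compounds (final up to 57.5 uM) added 1 h before LPS (250 ng/mL) and ATP (1.25 mM) stimulation; lower signal means less secretion.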
# Starred values were filed as active, the others as inactive; ? = inconclusive; / = no result shown; [ ] = another dose, or the depositor's remark. Unless noted, the call rests on the fitted dose curve; in most records, active means well fitted curve in the direction sought with a large enough effect; inconclusive means small, poorly fitted or top-dose-only effect, or another doubt; inactive means no such curve, though single readings can be large; an effect the other way counts as inactive or inconclusive. Unless noted, on the % scale 0 is the no-effect control and ±100 the full control effect.
SMILES,HT1080 IDH1KD tx,HT1080-NT tox,DT40 TDP1 no CPT,TDP1 cell CPT,IL-1B inflam inh
CCOC(=O)c1c(S(=O)(=O)N2CCCC(C(=O)NCc3ccc(Cl)cc3)C2)c(C)n(C)c1C (stereo unspecified),/,/,?,13µM*,/
Cc1onc(-c2ccccc2Cl)c1C(=O)Oc1ccc(Cl)cc1Cl,/,/,20.6µM*,16.4µM*,/
CC[C@@]12C(=O)N(c3cccc(Br)c3)C(=O)N1[C@H](c1ccc(Cl)cc1)[C@@H]1C(=O)N(C3CCCCC3)C(=O)[C@@H]12,-0.8%,-17.5%,?,?,?
COc1ccccc1N1CCN(C(c2cccs2)C(C)NC(=O)c2ccncc2)CC1 (stereo unspecified),-0.1%,-4.7%,?,20.6µM*,4.5
CCCCN(C(=O)CCC(=O)Nc1cc(C)on1)C(C(=O)NC1CCCC1)c1cccc(OC)c1 (stereo unspecified),-0.2%,-9.9%,?,8.2µM*,12.4
CC/C(=N\Nc1ccnc2cc(Cl)ccc12)c1ccc(O)cc1,16.4µM*,18.4µM*,?,?,-20.2
CCC(C)NC(=O)COC(=O)c1ccccc1OCC(=O)Nc1ccc(Br)cc1 (stereo unspecified),25.1%,?,?,?,0.8
CCCCn1c(SCC(=O)NC2CCS(=O)(=O)C2)nc2ccccc2c1=O (stereo unspecified),3.7%,-3.3%,21.4%,-14.7%,31.5
CC1(C)CC(=O)C2=C(C1)NC(Nc1nc3ccccc3o1)=NC2c1ccccn1 (stereo unspecified),-12.9%,-24.6%,0.82µM*,0.731µM*,0.0
Cc1cc(NC(=O)CCC(=O)N(Cc2ccccc2)C2(C(=O)NC3CCCCC3)CCCC2)no1,-7.2%,-9.5%,?,?,-7.1
CCN1CCc2c(sc(NC(=S)NC(=O)c3ccc(Cl)cc3)c2C(N)=O)C1,-1.7%,-12.8%,?,0.4%,/
O=C(c1ccco1)N1CCN(Cc2cc(=O)oc3cc(O)ccc23)CC1,7.6%,1.7%,-0.5%,4.5%,27.9
CCOc1ncccc1C(=O)OC(C)C(=O)NC(=O)NC1CCCCC1 (stereo unspecified),-10.3%,-1.4%,?,-97.4%,44.9
CC(C)(C)c1nc2cc(Cl)c([N+](=O)[O-])cc2o1,?,-28.3%,23.1µM*,?,?
O=C(O)c1nn(Cc2csc(-c3ccccc3)n2)c(=O)c2ccccc12,10.1%,17.6%,11.6µM*,?,5.0
COc1ccc2c(CNCCc3ccco3)c(C(=O)O)n(Cc3ccccc3)c2c1,/,/,?,-0.2%,/
COc1ccc(NC(=O)C2CCCN(c3ncnc4onc(C)c34)C2)cc1OC (stereo unspecified),/,/,23.1µM*,?,/
CCCOC(=O)c1ccc(Oc2c(-c3ccc(OCC)cc3O)n[nH]c2C)cc1,?,?,18.4µM*,16.4µM*,-101.9*
Cc1cc(C)c2nc3sc(C(=O)N4CCOCC4)c(N)c3cc2c1,0.0517µM*,0.206µM*,0.206µM*,0.581µM*,61.4
CCc1cc(=O)oc2c3c(cc(OCC(=O)Nc4cccnc4)c12)OC(C)(C)CC3,-19.7%,-0.6%,14.6µM*,?,?
CCOC(=O)Cc1csc(N/N=C\c2ccccc2OC)n1,-9.7%,-17.2%,-16.2%,-18.0%,39.5
O=C(Nc1cccc2ccccc12)NC1CCCCC1O (stereo unspecified),-1.4%,-0.4%,-7.9%,3.1%,-4.1
O=C(NC1CCCCC1)C(c1ccccc1)n1c(=O)c(-c2ccco2)nc2ccccc21 (stereo unspecified),1.3%,-2.3%,20.6µM*,18.4µM*,-0.1
O=C(O)c1c(Cl)c(Cl)c(Cl)c(Cl)c1-c1c2cc(I)c(=O)c(I)c-2oc2c(I)c(O)c(I)cc12,/,/,15µM*,?,/
Cc1ccc(Nc2c(-c3ccc(C)o3)nc3ccccn23)cc1,-15.5%,-12.9%,12.6µM*,?,/
Cc1c(C(=O)NCc2ccccc2C(F)(F)F)sc(=O)n1Cc1ccc2c(c1)OCO2,1.7%,-18.2%,?,?,?
O=C(NC1CCCCC1)C(c1ccc(F)cc1)N(Cc1ccco1)C(=O)CN1C(=O)c2ccccc2S1(=O)=O (stereo unspecified),-1.2%,-1.8%,18.4µM*,?,-2.9
Cn1cc(CN2CCCC(C(=O)Nc3cccc(-n4cccn4)c3)C2)cn1 (stereo unspecified),-0.3%,-7.5%,26.4%,0.5%,2.8
Cn1c(SCC(=O)c2ccc3c(c2)NC(=O)CO3)nc2ccccc21,30.2%,9.6%,?,?,43.0
